Experimental findings from PubChem BioAssay AID1347420 (Sanford-Burnham Center for Chemical Genomics, 2020) are described below.

Usually inhibition stands for the drop in the measured response relative to a control, in per cent.

Out of some 1,300 compounds screened, about 980 (75%) were called active. Roughly 4% stayed inconclusive and do not appear here. Some of the results follow. Values without a mark were called inactive.

In the assay the target is Sulfhydryl oxidase 1 (Homo sapiens) (UniProt O00391). The experiment in a line: QSOX1 enzyme inhibitors, primary screen, biochemical, HyperBlu H2O2 luminescence, HTS (AID 1347420). Note: values above 100% were filed as inconclusive. The following applies: recombinant QSOX1, HyperBlu H2O2 luminescence; at 12.5 µM; stronger effect = higher value; active = any value above zero.
Sulfhydryl oxidase 1 (Homo sapiens), sequence (O00391 whole entry, looked up): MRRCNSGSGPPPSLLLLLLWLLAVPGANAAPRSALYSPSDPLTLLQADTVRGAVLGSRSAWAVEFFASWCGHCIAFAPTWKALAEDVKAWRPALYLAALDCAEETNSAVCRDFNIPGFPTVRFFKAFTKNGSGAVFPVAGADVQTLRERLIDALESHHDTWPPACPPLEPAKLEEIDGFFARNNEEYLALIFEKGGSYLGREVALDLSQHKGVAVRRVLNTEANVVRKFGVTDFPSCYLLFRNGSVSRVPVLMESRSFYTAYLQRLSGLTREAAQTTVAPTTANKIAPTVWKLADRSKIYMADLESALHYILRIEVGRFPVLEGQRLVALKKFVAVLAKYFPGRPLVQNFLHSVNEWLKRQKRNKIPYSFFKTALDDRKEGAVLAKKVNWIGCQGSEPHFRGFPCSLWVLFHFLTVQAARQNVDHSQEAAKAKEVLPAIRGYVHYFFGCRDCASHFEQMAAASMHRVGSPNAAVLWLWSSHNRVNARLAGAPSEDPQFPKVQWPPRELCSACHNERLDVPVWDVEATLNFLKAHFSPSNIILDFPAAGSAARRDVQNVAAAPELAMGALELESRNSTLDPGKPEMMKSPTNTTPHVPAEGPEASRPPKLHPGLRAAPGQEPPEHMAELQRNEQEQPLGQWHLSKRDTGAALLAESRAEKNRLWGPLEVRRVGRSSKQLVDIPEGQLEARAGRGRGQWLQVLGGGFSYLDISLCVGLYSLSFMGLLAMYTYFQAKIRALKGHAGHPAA
As for `C[C@H](O)C(=O)C1=Nc2c(nc(N)[nH]c2=O)NC1`, the inhibition is 9.2% (active).

Consider `Nc1nnc(-c2cccc(Cl)c2Cl)c(N)n1`, for which the inhibition is 4.9% (active).

On to `C=CCN1CCc2c(cc(O)c(O)c2Cl)C(c2ccccc2)C1` (stereo unspecified), for which the inhibition is 84.4% (active).

As for `N[C@@H](Cc1c[nH]c2ccccc12)C(=O)O`, the inhibition is 3.4% (active).

Regarding `CSc1ccc(C(=O)c2[nH]c(=O)[nH]c2C)cc1`, the inhibition is -9%.

On to `C[C@]12C=CC(=O)C=C1CC[C@H]1[C@@H]3C[C@@H](O)[C@](O)(C(=O)CO)[C@@]3(C)C[C@H](O)[C@@]12F`, for which the inhibition was 26.2% (active).

For `O=C(O)C1CCCNC1` (stereo unspecified), the inhibition is 13.4% (active).

As to `CSc1ccccc1N1CCN(CCCCCC(=O)NC2CCCc3ccccc32)CC1` (stereo unspecified), the inhibition is 11.3% (active).

As for `Cc1cc(C(C)(C)C)cc(C)c1CC1=NCCN1`, the inhibition was 5% (active).

In the case of `CC(C)N(CCC(=O)c1ccc2ccccc2c1)Cc1ccccc1`, the inhibition is 5.9% (active).

In the case of `c1ccc(C(NCCNC(c2ccccc2)c2ccccc2)c2ccccc2)cc1`, the inhibition was 7.6% (active).

As for `O=C1NC(=O)/C(=C/c2ccc3c(c2)OC(F)(F)O3)S1`, the inhibition is 21.2% (active).

As for `CC(C)(C)C(=O)Oc1ccc(S(=O)(=O)Nc2ccccc2C(=O)NCC(=O)O)cc1`, the inhibition is 18.6% (active).

For the compound `O=C(O)C1=CCNCC1`, the inhibition was 0.2% (active).

`NC(=Nc1ccccc1)NC(=O)c1nc(Cl)c(N)nc1N`: the inhibition was 13.3% (active).

For the compound `CN=C(N)NCCC[C@H](N)C(=O)O`, the inhibition is 1.3% (active).

Consider `CCCCCCCCc1ccc(-c2ccc(C(=O)O)cc2)cc1`, for which the inhibition is 14.5% (active).

As to `O=Nc1ccc2oc(=O)ccc2c1`, the inhibition is 85% (active).

Turning to `CN(C)CCCN1c2ccccc2Sc2ccc(Cl)cc21`, the inhibition is 98.2% (active).

Regarding `NCCc1cnc[nH]1`, the inhibition is 10.9% (active).

Take `NCC1OC(O[C@@H]2[C@H](O)C(OC3C(O)C(N)CC(N)C3OC3OC(CO)C(O)C(O)C3N)O[C@@H]2CO)C(N)C(O)C1O` (stereo partly specified): the inhibition was -0.2%.

With `N[C@@H](CS(=O)O)C(=O)O`, the inhibition was 16% (active).

Take `CNCCC=C1c2ccccc2CCc2ccccc21`: the inhibition was 0.1% (active).

`Nc1nc2c(ncn2COC(CO)CO)c(=O)[nH]1`: the inhibition is 10.7% (active).

With `N=C(N)c1ccc(OCCCCCOc2ccc(C(=N)N)cc2)cc1`, the inhibition is 14.9% (active).

As to `CC[C@H](C)C(=O)O[C@H]1CCC=C2C=C[C@H](C)[C@H](CC[C@@H]3C[C@@H](O)CC(=O)O3)[C@H]21`, the inhibition is 8.8% (active).

`CN1CCN(CC(=O)N2c3ccccc3C(=O)Nc3cccnc32)CC1`: the inhibition is -3.2%.

For the compound `Cc1cnc(NC(=O)C2=C(O)c3ccccc3S(=O)(=O)N2C)s1`, the inhibition was 44.2% (active).

With `OC[C@H]1O[C@H](n2cnc3c(N[C@H]4CCC[C@@H]4O)ncnc32)[C@H](O)[C@@H]1O`, the inhibition is 5.7% (active).

Regarding `CCC1(c2ccccc2)C(=O)NCNC1=O`, the inhibition is -13.9%.

Take `CC(N)(Cc1ccc(O)c(O)c1)C(=O)O` (stereo unspecified): the inhibition was 31.2% (active).

With `O=C(O)CCCCCCCC(=O)O`, the inhibition was 11.4% (active).

As to `O=S(=O)(c1cccc2c(I)cccc12)N1CCCNCC1`, the inhibition is 6% (active).

As for `C=CCNc1ncnc2ccc(Br)cc12`, the inhibition is 12.6% (active).

Consider `COc1cc2c(cc1OC)-c1cc(=Nc3c(C)cc(C)cc3C)n(C)c(=O)n1CC2`, for which the inhibition was 4.4% (active).

For `CCC1(C)CC(=O)NC1=O` (stereo unspecified), the inhibition is 13.4% (active).

For `NCCCNCCCCNCCCN`, the inhibition was 19.3% (active).

Consider `CC1=C(/C=C/C(C)=C/C=C/C(C)=C\C(=O)O)C(C)(C)CCC1`, for which the inhibition is 3.1% (active).

With `COc1ccccc1N1CCN(CCCNc2cc(=O)n(C)c(=O)n2C)CC1`, the inhibition is 22% (active).

In the case of `CNCCNS(=O)(=O)c1cccc2cnccc12`, the inhibition was 3.8% (active).

For the compound `NC(=O)c1ncn([C@@H]2O[C@H](CO)[C@@H](O)[C@H]2O)c1O`, the inhibition is 9.1% (active).

For `NCCc1ccc(O)c(O)c1`, the inhibition is 61.7% (active).

Regarding `CC1=C(C(=O)O)N2C(=O)[C@@H](NC(=O)C(N)c3ccccc3)[C@H]2SC1` (stereo partly specified), the inhibition was 37.1% (active).

Take `CC(C)Cc1ccc([C@H](C)C(=O)O)cc1`: the inhibition is 5.1% (active).

In the case of `OCc1cc(C(O)CNCCCCCCOCCCCc2ccccc2)ccc1O` (stereo unspecified), the inhibition was 34.4% (active).

For the compound `O=c1cc(-c2ccccc2F)[nH]c2cc3c(cc12)OCO3`, the inhibition was 6.4% (active).

Consider `O=C(O)/C(=C/c1c(C(=O)O)[nH]c2cc(Cl)cc(Cl)c12)c1ccccc1`, for which the inhibition was 12.3% (active).

Turning to `Cc1ccc(Cl)c(Nc2ccccc2C(=O)O)c1Cl`, the inhibition was 7.8% (active).

For `COCCOC(=O)C1=C(C)NC(C)=C(C(=O)OC(C)C)C1c1cccc([N+](=O)[O-])c1` (stereo unspecified), the inhibition was 16.8% (active).

Take `N[C@@H](Cc1ccc(O)c(O)c1)C(=O)O`: the inhibition was 43.6% (active).

Take `COC(=O)C1=C(C)NC(C)=C(C(=O)OCCN(C)Cc2ccccc2)C1c1cccc([N+](=O)[O-])c1` (stereo unspecified): the inhibition is 6.8% (active).

On to `C[C@]12CCC(=O)C=C1CC[C@@H]1[C@@H]2CC[C@@]2(C)[C@H]1CC[C@]2(O)C(=O)CO`, for which the inhibition was -11%.

Consider `CN(C)CC[C@@H](c1ccc(Br)cc1)c1ccccn1`, for which the inhibition was -5.9%.

Take `CCCCCCN(CCCCCC)C(=O)Cc1c(-c2ccc(F)cc2)[nH]c2ccccc12`: the inhibition was 22.4% (active).

Take `NCCC1CCCC(CCN)N1` (stereo unspecified): the inhibition was 6.6% (active).

In the case of `CC(=O)/C(C)=N/O`, the inhibition was -16.7%.

In the case of `NCCNS(=O)(=O)c1cccc2c(Cl)cccc12`, the inhibition was 0.7% (active).

For `NC1(C(=O)O)CCc2cc(C(=O)O)ccc21` (stereo unspecified), the inhibition was 11.9% (active).

Regarding `C#CCn1c(=O)c2c(ncn2C)n(C)c1=O`, the inhibition was 4% (active).

For `Cc1[nH]c(=O)c(C#N)cc1-c1ccncc1`, the inhibition is 15.5% (active).

Consider `Ic1ccc(N2CCN(Cc3c[nH]c4ncccc34)CC2)cc1`, for which the inhibition is 23.8% (active).

Consider `C[C@H]1CC2C3CCC4=CC(=O)C=C[C@]4(C)[C@@]3(Cl)[C@@H](O)C[C@]2(C)[C@@]1(O)C(=O)CO` (stereo partly specified), for which the inhibition is -10.3%.

Regarding `N[C@@H](COP(=O)(O)O)C(=O)O`, the inhibition is 1.7% (active).

For `S=C([S-])OC1CC2C[C+]1C1CCCC21` (stereo unspecified), the inhibition is 1.4% (active).

Consider `COC(=O)c1c(C)[nH]c(C)c1C(=O)c1ccccc1Cc1ccccc1`, for which the inhibition is -0.5%.

Turning to `COc1cc(/C=C(\C#N)C(=O)Nc2nnc(C(F)(F)F)s2)ccc1OCc1ccc(C(F)(F)F)cc1C(F)(F)F`, the inhibition was -0.4%.
